Measurements reported in PubChem BioAssay AID488969 (Vanderbilt High Throughput Screening Facility, 2010).
The full ranking holds about 110,000 compounds; the median of “z-score” is about -0.1, and the highest 2% start at about 2. This excerpt belongs to a sample that is enriched for the highest values. Active and inactive are the calls of the source.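 Rule for the calls: active = z-score in the third read window above 3 or below -3; inactive = the rest.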

These molecules were tested against Metabotropic glutamate receptor 8 (Rattus norvegicus) (UniProt P70579) (assay: mGluR8 Gi/Go-coupled signaling modulation – cell-based, rat, thallium flux, HTS, primary screen (AID 488969)). Conditions: HEK293 rat mGluR8, GIRK (G protein-gated inwardly rectifying potassium channel) thallium flux, FluoZin2; at 10 µM; stronger effect = higher value; submaximal glutamate (EC20) added with thallium.
Chain of Metabotropic glutamate receptor 8 (Rattus norvegicus) (P70579 whole entry, looked up): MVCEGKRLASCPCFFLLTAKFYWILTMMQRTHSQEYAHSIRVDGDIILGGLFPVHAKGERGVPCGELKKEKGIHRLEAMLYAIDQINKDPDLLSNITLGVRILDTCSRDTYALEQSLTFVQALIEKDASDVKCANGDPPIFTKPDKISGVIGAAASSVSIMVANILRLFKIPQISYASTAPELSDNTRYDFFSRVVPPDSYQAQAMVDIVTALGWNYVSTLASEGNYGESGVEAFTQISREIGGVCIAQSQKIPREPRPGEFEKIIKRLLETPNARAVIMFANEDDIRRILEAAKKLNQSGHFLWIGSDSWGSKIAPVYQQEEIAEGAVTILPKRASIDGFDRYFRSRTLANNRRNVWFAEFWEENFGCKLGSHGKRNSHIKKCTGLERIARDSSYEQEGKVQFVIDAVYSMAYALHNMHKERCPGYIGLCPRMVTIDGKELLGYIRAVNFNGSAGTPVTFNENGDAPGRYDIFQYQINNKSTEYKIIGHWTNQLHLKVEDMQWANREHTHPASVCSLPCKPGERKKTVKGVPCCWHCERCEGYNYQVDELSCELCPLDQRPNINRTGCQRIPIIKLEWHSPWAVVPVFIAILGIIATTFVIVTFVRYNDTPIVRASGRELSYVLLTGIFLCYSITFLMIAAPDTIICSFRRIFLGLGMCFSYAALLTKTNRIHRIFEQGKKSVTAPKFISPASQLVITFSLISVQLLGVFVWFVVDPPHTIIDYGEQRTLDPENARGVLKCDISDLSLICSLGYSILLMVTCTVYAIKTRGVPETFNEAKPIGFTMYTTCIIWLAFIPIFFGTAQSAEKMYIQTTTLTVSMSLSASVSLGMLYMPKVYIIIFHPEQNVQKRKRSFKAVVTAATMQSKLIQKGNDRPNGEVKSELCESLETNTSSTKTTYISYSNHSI

Row | SMILES | z-score
1 | COc1ccc(C)cc1NS(=O)(=O)c1ccc(Br)s1 | 0.369
2 | O=C(NN=C1C2CC3CC(C2)CC1C3)c1cccs1 | 0.589
3 | Clc1cccc(CSc2nc3ccncc3[nH]2)c1 | 9.69 (active)
4 | Cc1cc(C)c2oc(-c3ccc(C)c(NC(=S)NC(=O)/C=C/c4ccco4)c3)nc2c1 | -0.0423
5 | O=C(COC(=O)c1cccc([N+](=O)[O-])c1)c1ccc(OCc2ccccc2)cc1 | -0.231
6 | CCC(CCC(=O)Nc1ccc(S(N)(=O)=O)cc1)C(=O)O (stereo unspecified) | 0.735
7 | CC1CCC(C(=O)NC(C(=O)N2CCc3ccccc3C2)C(C)C)CC1 (stereo unspecified) | -0.269
8 | O=C(COc1ncnc2sccc12)N1CCc2ccccc2C1 | 0.0441
9 | Cc1cc(C)nc(SC2CCOC2=O)n1 (stereo unspecified) | -0.0163
10 | CCOC(=O)c1sc2nc(CSc3nc4ccccc4n3CC)[nH]c(=O)c2c1C | 2.68
11 | C/C(=N\NC(=S)NC(C)C)c1ccc(-n2ccnc2)cc1 | -0.306
12 | O=c1[nH]c(CS(=O)(=O)c2ccccc2)nc2ccccc12 | 3.08 (active)
13 | CC1(C)Cc2nc3sc4c(SCC(=O)NC(c5ccccc5)c5ccccc5)ncnc4c3cc2CO1 | 0.0674
14 | COc1ccc(S(=O)(=O)Nc2cc(Sc3ncn[nH]3)c(O)c3ccccc23)cc1 | 0.366
15 | CCCCC1CC(CSc2ncn[nH]2)OC1=O (stereo unspecified) | -0.0735
16 | Oc1ccc(CNc2ccccc2)c2cccnc12 | 0.0879
17 | COC(=O)c1cc(NC(=O)c2cc(C)oc2C)cc(C(=O)OC)c1 | 0.433
18 | Cc1ccccc1OCc1nc2ccccc2c(=O)n1/N=C/c1cccc([N+](=O)[O-])c1 | -0.0563
19 | CC1CCN(c2nc3ccccc3nc2N2CCC(C)CC2)CC1 | -0.169
20 | CCCOC(=S)NC(=O)c1sc2ccccc2c1Cl | 12 (active)
21 | Cc1c(C(=O)O)[nH]c2c1C(=O)CC(c1ccc(Cl)cc1)C2 (stereo unspecified) | 5.28 (active)
22 | COc1ccc2c(CC(=O)NC3CCCc4ccccc43)coc2c1 (stereo unspecified) | -0.484
23 | CCC(C)(C)C1CCC(=NNC(=O)c2ccoc2C)CC1 (stereo unspecified) | -0.259

Row | SMILES | z-score
24 | CN(C)c1ccc(/C=N\NC(=S)SCN2C(=O)C3CCC(C)(C2=O)C3(C)C)cc1 (stereo unspecified) | 1.74
25 | O=C(CC1Oc2ccccc2NC1=O)NC1CC1 (stereo unspecified) | 2.19
26 | Cc1ccc(S(=O)(=O)NCCNC(=O)C2CCCNC2=O)cc1 (stereo unspecified) | 2.41
27 | CC1(C)CC(=O)N(CC(=O)NC2CCCC2)c2ccccc2S1(=O)=O | -0.29
28 | COc1ccc([C@@H]2Sc3cc(OC)ccc3N(CCN(C(C)C)C(C)C)C(=O)[C@H]2OC(C)=O)cc1 | 2.62
29 | CCc1cccc(NC(=O)COc2ccccc2)c1 | 0.78
30 | Oc1[nH]c2ccccc2c1N=NC(=S)NCC1CCCO1 (stereo unspecified) | 3.01 (active)
31 | Cc1occc1-c1nnc(SCC(=O)NC(C)(C)C)n1C(C)c1ccccc1 (stereo unspecified) | 0.32
32 | CCOC(=O)C1CCCN(C(=O)CSCc2ccccc2)C1 (stereo unspecified) | -1.22
33 | CCCCC(=O)Nc1ccc(NC(=O)C2CC2)cn1 | 0.324
34 | O=C(Cn1nc(Cc2ccncc2)c2ccccc2c1=O)N1CCN(C(=O)c2ccco2)CC1 | 3.76 (active)
35 | CC1(C)CC(=O)C=C(NCc2ccco2)C1 | -0.0748
36 | Cc1ccc(S(=O)(=O)N2CCOCC2)cc1NC(=O)Cn1ccsc1=N | 0.262
37 | Cc1ccc(C)c(NC(=S)NNC(=O)c2csc3c2CCCC3)c1 | 7.26 (active)
38 | CC(C)(C)c1ccc2c(c1)C(=O)c1ccccc1C2=O | -0.283
39 | O=C(Cc1ccccc1)N/N=C/c1cccn1-c1ccc([N+](=O)[O-])cc1 | 3.83 (active)
40 | O=C(CSc1cccc2cccc(Cl)c12)NCc1cccs1 | 3.5 (active)
41 | C=CCNC(=S)NNC(=O)COc1c(Cl)cc(Cl)cc1Cl | 0.71
42 | O=C(NCCC1=CCCCC1)C1CCCN(S(=O)(=O)c2cccnc2)C1 (stereo unspecified) | 0.742
43 | Cc1cc(Nc2ccccc2)n(-c2ccccc2)n1 | 0.00239
44 | O=C1C2C3C=CC([C@@H]2C(=O)N1c1nccs1)C31CC1 (stereo partly specified) | -0.0608
45 | CC(=O)NC(=S)Nc1ccc(-c2nc3ccc(C)cc3s2)cc1 | 0.23
46 | Cc1ccc(S(=O)(=O)N2CCN(c3ccc(C(F)(F)F)cc3[N+](=O)[O-])CC2)cc1 | -0.0811

Row | SMILES | z-score
47 | CCNC(=O)CC1SC(=Nc2cccc(Cl)c2C)N(C)C1=O (stereo unspecified) | 0.271
48 | CC1CCCC(NC(=S)NC(=O)c2ccccc2Br)C1C (stereo unspecified) | 2.91
49 | O=C(CSc1nnc2ccccn12)Nc1nsc(-c2ccccc2)n1 | 3.63 (active)
50 | O=C(CN1CCCC1)N1c2ccccc2Sc2ccccc21 | -0.191
51 | NC(=O)c1ccc(C(F)(F)F)n(Cc2ccc(Cl)cc2)c1=O | -0.45
52 | O=C(NC(=S)NC(=O)c1ccccc1F)c1ccccc1F | 0.339
53 | Cc1[nH]c2ccccc2c1C(=O)CN1C(=O)NC2(CC(C)CC(C)(C)C2)C1=O (stereo unspecified) | -0.266
54 | Cc1ccc2cc(CN(Cc3cccs3)Cc3nnnn3CC3CCCO3)c(=O)[nH]c2c1 (stereo unspecified) | -0.0837
55 | NC(=O)CSc1nnc(-c2ccc(S(=O)(=O)N3CCCC3)cc2)o1 | -0.271
56 | CC(=O)N1CN(C2CC(C)(C)NC(C)(C)C2)Cc2c1sc1c2CCCC1 | 0.426
57 | NS(=O)(=O)c1ccc(CCN2C(=O)/C(=C\c3ccc(Cl)cc3)SC2=S)cc1 | 0.283
58 | COC(=O)c1cc2ccc(OC)c(OC)c2c(=O)s1 | 0.0942
59 | COc1cccc(NC(=S)N/N=C2\CC(C)(C)Oc3ccc(O)cc32)c1 | -0.0142
60 | O=C(Nc1ccc2oc(-c3ccccc3)nc2c1)C1CCCO1 (stereo unspecified) | -0.123
61 | COc1ccccc1N1CCN(S(=O)(=O)c2cccc3nsnc23)CC1 | -0.393
62 | CCOC(=O)c1c(NC(=O)c2ccccc2C)sc2c1CC(C)(C)OC2 | -0.332
63 | O=C(C(Cc1ccccc1)N1C(=O)C2C3C=CC(C3)C2C1=O)N1CCCCC1 (stereo unspecified) | -0.174
64 | O=C(NC(=S)NCCN1CCOCC1)c1ccccc1Cl | -0.177
65 | CCOC(=O)C(CC)n1cnc2c(nnn2-c2ccc(C)cc2)c1=O (stereo unspecified) | -0.636
66 | CSc1nc(Cc2ccc(Cl)cc2)nc2ccccc12 | 0.221
67 | Nc1nc2ccc(-c3nc4ccccc4o3)cc2s1 | -0.112
68 | O=C(NC(=S)Nc1ccccc1N1CCOCC1)c1ccco1 | 9.71 (active)
69 | c1ccc(Cn2c(Sc3nnnn3-c3ccccc3)nnc2-c2ccccc2)cc1 | 0.223

Row | SMILES | z-score
70 | CCN(CC)C(=O)C(=O)N/N=C/c1cccs1 | -0.0972
71 | O=C(CCCc1c[nH]c2ccccc12)N1CCN(c2ccc(N3CCOCC3)nn2)CC1 | -0.501
72 | CCOC(=O)c1c(-c2ccc(OC)cc2)nc2nonc2c1N | 0.0715
73 | COC(=O)c1ccc(NC(CC(C)C)C(=O)OC)c([N+](=O)[O-])c1 (stereo unspecified) | 1.05
74 | COc1ccc(C(=O)N(C(C)C)C(C)C)c(OC)c1 | 0.14
75 | Cc1cccc(Oc2cc(NC(=O)c3ccccc3)cc([N+](=O)[O-])c2)c1 | -0.382
76 | COc1ccc(NC(=O)C(=O)NNC(=O)c2cccs2)c(OC)c1 | 5.95 (active)
77 | CC(=O)c1ccc(OCC(O)CN2CCCC(C)C2)cc1 (stereo unspecified) | -0.0491
78 | Cc1ccccc1NC(=O)NCCc1nc2ccccc2[nH]1 | -0.0805
79 | Cc1ccc(C)c(Oc2ncnc(N)c2[N+](=O)[O-])c1 | 0.623
80 | Cc1nnc(N/N=C/c2cc([N+](=O)[O-])c(N3CCC(C)CC3)cc2N2CCC(C)CC2)n1N | 2.68
81 | COc1ccc(-c2noc(-c3cc(C)cc(C)c3)n2)cc1OC | 0.138
82 | CCOC(=O)CSc1nnc(CNc2cccc(Cl)c2)n1C | 1.12
83 | CC1(C)CC(=O)c2cnc(N3CCc4ccccc4C3)nc2C1 | 0.63
84 | CCOC(=O)Cn1c(=N)n(CCOc2ccc(OC)cc2)c2ccccc21 | 2.74
85 | CCOC(=O)c1c(NC(=O)c2ccc(C)cc2)sc2c1CC(C)(C)OC2 | -0.222
86 | CCN1CCN(c2cc(C)c3cc(NC(=O)c4ccc(Br)o4)ccc3n2)CC1 | 3.44 (active)
87 | c1ccc(-n2c(SCc3nc(-c4cccs4)no3)nnc2-c2ccco2)cc1 | -1.55
88 | Cn1c(CSc2nc3ccccc3s2)n[nH]c1=S | 1.41
89 | O=C(O)C(Cc1c[nH]c2ccccc12)NS(=O)(=O)c1cccc2nsnc12 (stereo unspecified) | 0.00264
90 | CCOC1CC(C)(C)NC(=S)N1 (stereo unspecified) | -0.234
91 | CCOC(=O)c1ccc(N2C(=O)C3ON(c4ccccc4)C(c4ccco4)C3C2=O)cc1 (stereo unspecified) | -0.354
92 | CCOC(=O)C1C(=O)CC(C)(O)C(C(=O)OCC)C1c1ccc(N(CC)CC)cc1 (stereo unspecified) | -0.205

Row | SMILES | z-score
93 | Cc1ccn2c(NC3CCCCC3)c(C)nc2c1 | -0.312
94 | CN(C)S(=O)(=O)N(CC(=O)Nc1ccccc1F)c1ccccc1 | 0.148
95 | CCOC(=O)c1ccc(NC(=S)N2CCSC2c2ccc(Br)cc2)cc1 (stereo unspecified) | 0.308
96 | CCCCc1ccc(S(=O)(=O)NCCc2ccncc2)cc1 | 0.298
97 | O=C(Cn1nc(-c2ccc(Cl)cc2)c2ccccc2c1=O)Nc1cccnc1 | -0.258
98 | COc1cccc(C(=O)Nc2c(F)c(F)c(F)c(F)c2F)c1 | -0.711
99 | Cc1c(NC(=S)NC(NC(=O)CC(C)C)C(Cl)(Cl)Cl)c(=O)n(-c2ccccc2)n1C (stereo unspecified) | 2.53
100 | CCOC(=O)c1ccc(NC(=O)CN2C(=O)CNC2=O)cc1 | -0.263
101 | CC(=O)Oc1ccc(-c2cccc(C(=O)O)c2)cc1 | -0.607
102 | CC(C)=CCC/C(C)=C/C=N/NC(=O)c1ccc([N+](=O)[O-])cc1 | 1.52
103 | O=C(NCC1CCCO1)C1CCN(S(=O)(=O)c2cccc3cccnc23)CC1 (stereo unspecified) | -0.104
104 | NC(=O)CSc1ncnc2c1cnn2Cc1ccccc1 | 4.34 (active)
105 | CC(=O)Nc1cccc2c1C(=O)NC2=O | 0.274
106 | COc1cc(C)nc(N(Cc2ccccc2)S(=O)(=O)c2ccccc2)n1 | 2.43
107 | Cc1ccc(N=Cc2cc3c(cc2O)OC(N)=C(C#N)C3c2ccccc2)cc1 (stereo unspecified) | 6.28 (active)
108 | Cc1cc2oc(C(=O)N(Cc3ccccc3)C3CCS(=O)(=O)C3)cc(=O)c2cc1Cl (stereo unspecified) | -0.141
109 | O=C(NC(=S)Nc1ccc(Oc2ccccc2)cc1)c1ccc(Cl)cc1 | 1.23
110 | COc1cc(NC(=O)C2CCCCC2)c2ncccc2c1 | -0.248
111 | CC(=O)Nc1nnc(-c2ccc3c(c2)CCCC3)o1 | 0.0154
